From PubChem BioAssay (NCATS)
Records with an inconclusive call do not appear. Unmarked numbers belong to inactive results. Calls of active or inactive are those of the source. Calls come from the whole dose curve; as a rule, active = well fitted inhibition curve with a large enough effect; inconclusive = small, poorly fitted or top-dose-only effect; inactive = flat fitted curve, though single readings scatter. Peptide text beside a SMILES is read from it.

The molecules below were run on DIV30 (assay: qHTS profiling for inhibitors of Plasmodium falciparum proliferation (AID 504749; note: nearly all actives have a fitted effect of over 60% in size;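 for activity, negative = inhibition: 0% = DMSO vehicle and full inhibition = artemisinin control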)). Details: P. falciparum in erythrocytes, SYBR Green DNA, 72 h; series mostly up to 12.8 µM; activity, negative = inhibition: at the top concentration.
Method in brief: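 Infected RBCs, 0.3% parasitemia/2.5% Hct final; cpd 72 h, 37 C, 5% CO2; lysis buffer with saponin/triton/SYBR Green I, o/n RT dark; FI 485/535; norm. to artemisinin (0.29 uM) and DMSO.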
Potency is the fitted concentration of half-maximal effect.

SMILES	activity, negative = inhibition	Potency
CN(C)CCCOC1C(C(O)CO)OC2OC(C)(C)O[C@@H]21 (stereo not given in full)	-4.59% [at 28.7 µM]	
CCC(C)C(=O)OC1CCC=C2C=CC(C)C(CCC3CC(O)CC(=O)O3)[C@@H]21 (stereo not given in full)	0.208% [at 28.7 µM]	
CC(=O)OC1CCC2C3CCc4cc(O)ccc4C3CCC12C (stereo not given)	-2.85% [at 28.7 µM]	
CC[C@@]12CCCN3CCc4c(n(c5ccccc45)[C@](O)(C(=O)OC)C1)C32 (stereo not given in full)	-13.4% [at 28.7 µM]	
NC(C(=O)O)[C@@H]1CC(Cl)=NO1 (stereo not given in full)		3380 nM (active)
CN1CC(=O)N=C1N	-8.53% [at 28.7 µM]	
OCC1OC([S-])[C@H](O)C(O)C1O.[Au+] (stereo not given in full)	-2.35% [at 28.7 µM]	
CC(C)C1CCC(C(=O)NC(Cc2ccccc2)C(=O)O)CC1 (stereo not given)	-1.3% [at 28.7 µM]	
CCC(CCC(C)C1CCC2C3CC=C4CC(O)CC[C@@]4(C)C3CC[C@@]12C)C(C)C (stereo not given in full)	-0.723% [at 28.7 µM]	
C[C@]12CCC(=O)C=C1CCC1C2C(=O)C[C@]2(C)C1CC[C@]2(O)C(=O)CO (stereo not given in full)	-1.2% [at 28.7 µM]	
OCC1O[C@H](OC2C(CO)O[C@@](O)(CO)C2O)C(O)C(O)C1O (stereo not given in full)	-6.51% [at 28.7 µM]	
CC1(C)OC2CO[C@]3(COS(N)(=O)=O)OC(C)(C)OC3C2O1 (stereo not given in full)	0.339% [at 28.7 µM]	
CC1(C)OC2CC(=O)OC[C@@]23C1CC(=O)[C@]1(C)C3CC[C@@]2(C)C(c3ccoc3)OC(=O)C3O[C@@]321 (stereo not given in full)	0.451% [at 28.7 µM]	
COC1C=CO[C@@]2(C)Oc3c(C)c(O)c4c(O)c(c5c(nc6cc(C)ccn65)c4c3C2=O)NC(=O)/C(C)=C\C=CC(C)C(O)[C@@H](C)C(O)C(C)[C@@H](OC(C)=O)C1C (stereo not given in full)		1350 nM (active)
COC(=O)C(Cc1ccccc1)NC(=O)C(N)CC(=O)O (stereo not drawn) (H-Asp-Phe-OMe; configuration not given here)	2.04% [at 28.7 µM]	
